In PubChem BioAssay AID504720 (Sanford-Burnham Center for Chemical Genomics, 2011):
In all, about 350,000 compounds went through this assay and about 1,100 (0.31%) were called active. Only a selection was taken, and actives are over-represented in it overall. Unmarked numbers belong to inactive results. No stated cut-off is given here; in the data, active means activation above about 50%; inactive means the rest.

These compounds were tested against Endoribonuclease toxin MazF (Escherichia coli (strain K12)) (UniProt P0AE70) (assay: activators of E. coli MazEF toxin-antitoxin RNase, primary screen, biochemical, fluorescence, uHTS (AID 504720)). Details: FAM/BHQ RNA-DNA oligo cleavage fluorescence, 5 h, at 20 µM, active compounds read high.
Chain of Endoribonuclease toxin MazF (Escherichia coli (strain K12)) (P0AE70 whole entry, looked up): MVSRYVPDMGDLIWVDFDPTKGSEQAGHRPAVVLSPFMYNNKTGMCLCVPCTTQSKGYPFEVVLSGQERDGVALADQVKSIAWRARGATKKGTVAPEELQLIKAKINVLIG

SMILES	activation
CCOc1ccc(N(CC(=O)NCCOc2ccccc2OC)S(=O)(=O)c2ccccc2)cc1	-0.33%
CN(c1ccccc1)c1ccc([N+](=O)[O-])c2nonc12	72.5% (active)
CCC(=O)CC(c1ccc([N+](=O)[O-])cc1)c1c(O)c2ccccc2oc1=O (stereo not given)	1%
CC(C)N(C(=O)COC(=O)c1ccccc1C(=O)N1CCN(c2ccc(F)cc2)CC1)C(C)C	5.64%
CC(C)Cn1c(CCC(=O)O)ccc1-c1cccs1	-11.1%
Cc1nc(Nc2ccc3c(c2)OCCO3)c2nnn(Cc3ccccc3Cl)c2n1	-3.74%
CSCCC1NC2(C(=O)Nc3ccc(Cl)cc32)[C@@H]2C(=O)N(C3CCCC3)C(=O)[C@H]12 (stereo not given in full)	2.84%
CC(=O)c1ccc(NC(=O)c2ccc3c(Cl)c4c(nc3c2)CCCC4)cc1	61.1% (active)
CC(=O)Nc1ccc(C(=O)N(C2=NC(C)CS2)c2ccc(Cl)cc2)cc1 (stereo not given)	2.92%
Cc1scc(C(=O)NNC(=S)NCC(C)C)c1C	5.32%
COc1ccc(C(C(=O)NC2CCCCC2)N(C(=O)c2snc(C(N)=O)c2N)c2ccccc2OC)cc1 (stereo not given)	6.68%
OCCC1CN(Cc2ccc3nsnc3c2)CCN1C1CCCCC1 (stereo not given)	5.81%
COc1ccc(OC)c(NC(=O)c2cnn(-c3ccccc3Cl)c2NC(=O)c2ccco2)c1	4.29%
CCCCn1c(N)c(N(CC(C)C)C(=O)c2ccc(-n3c(C)ccc3C)cc2)c(=O)[nH]c1=O	-0.38%
Cc1c(Cl)cccc1NC(=S)N(Cc1ccccc1)Cc1cccnc1	13.1%
CN(C(=O)CN1C(=O)NC(C)(CCc2ccccc2)C1=O)c1ccccc1 (stereo not given)	-1.8%
O=C(CN1CCN(Cc2ccc(F)cc2Cl)C1=O)NCc1cccs1	2.52%
COC(=O)c1c(-c2ccsc2)oc2ccc(-c3cc(OC)c(OC)c(OC)c3)cc12	1.83%
Cc1ccc(-c2nn(-c3ccccc3)cc2/C=C2\SC(=S)N(CCCCCC(=O)O)C2=O)o1	3200% (active)
CCOc1ccc(N2C(=O)Nc3ccccc3C2(O)C(=O)NCc2ccco2)cc1 (stereo not given)	-28.4%
CCc1nc(Nc2ccc3nccnc3c2)c2oc3ccccc3c2n1	92.8% (active)
COCCCNc1nc2c(-c3cccc(C)c3)nnn2c2ccc(Cl)cc12	6.31%
CCN(CC)S(=O)(=O)c1cc([N+](=O)[O-])ccc1N=Nc1c(O)n(C)c2ccccc12	142% (active)
COc1cc(N=Cc2c(O)c3ccccc3oc2=O)c(OC)cc1Cl	221% (active)
COc1cc(C(=O)N2CCN(C)CC2)cc(OC)c1OC	4.16%
